Source: the supplement of paper PMC10646978
± gives the standard deviation.

Key:
Details in all cases: modulator concentration 10 µM
[1] = system: RAW-Dual (murine macrophage reporter line); experiment: NF-kB reporter (SEAP) activity fold change vs agonist alone; higher = enhanced NF-kB activity
How it was run: (§1)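 Compound reached 10 μM final in each well by pin transfer, onto RAW-Dual murine macrophage reporter cells seeded at 50 000 per well in 384-well plates. After 1 hour at 37 °C, the cells were stimulated overnight with a PRR agonist. SEAP in the supernatant was read with QUANTI-Blue at 620 nm absorbance for NF-κB, and Lucia luciferase was read with QUANTI-Luc luminescence for IRF. Each signal was turned into fold change against the mean agonist-only control on the same plate, and two replicate plates were averaged with propagated errors.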

[2] = system: RAW-Dual (murine macrophage reporter line); experiment: IRF reporter (Lucia luciferase) activity fold change vs agonist alone; higher = enhanced IRF activity
How it was run: as §1

[3] = system: RAW-Dual (murine macrophage reporter line); experiment: viability score (confluency relative to resting cells, overnight) (fraction); higher = more viable, active = viable (0.7 or more)
How it was run: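 Two confluency masks, generated with IncuCyte software over all imaged wells, were applied to IncuCyte images of RAW-Dual macrophages. The cells, in 384-well plates, had been exposed overnight to 10 μM final compound. The viability score is confluency as a fraction of resting cells, and a compound met the cutoff only with both masks above 70% of resting cells.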

[4] = agonist: CpG ODN 1826 0.5 ug/mL

Row | Compound | NF-kB reporter [1, 4] | NF-kB reporter ([1]; agonist: LPS 0.1 ug/mL) | NF-kB reporter ([1]; agonist: MPLA […]) | IRF reporter ([2]; agonist: 3'3'-cGAMP 10 ug/mL) | IRF reporter ([2]; agonist: LPS 0.1 ug/mL) | IRF reporter ([2]; agonist: MPLA […]) | viability score [3]
1 | O=C(NCC1(O)Cc2ccccc2C1)c1cccc(Br)c1 | 1.09 ± 0.055 | 1.02 ± 0.093 | 1.03 ± 0.15 | 1.05 ± 0.069 | 1.2 ± 0.11 | 1.32 ± 0.1 | 0.677 (inactive)
2 | Cc1cc(C)n(CCNc2nc3ccccc3s2)n1 | 1.07 ± 0.1 | 1.08 ± 0.085 | 1 ± 0.1 | 1.08 ± 0.055 | 1.18 ± 0.081 | 1.14 ± 0.29 | 0.993 (active)
3 | Cl.N=c1ccn2c(n1)OC1C(O)C(CO)OC12 (centres undefined) | 1.41 ± 0.38 | 1.17 ± 0.17 | 1.16 ± 0.073 | 0.696 ± 0.026 | 1.15 ± 0.18 | 0.959 ± 0.091 | 0.733 (active)
4 | c1ccc(CSc2nnc(-c3ccncc3)[nH]2)cc1 | 1.08 ± 0.085 | 0.945 ± 0.097 | 1.04 ± 0.028 | 0.582 ± 0.033 | 0.888 ± 0.043 | 0.872 ± 0.09 | 0.996 (active)
5 | c1ccc2nc3c(cc(N4CCOCC4)c4ccccc43)nc2c1 | 0.92 ± 0.078 | 1.04 ± 0.062 | 0.969 ± 0.14 | 0.924 ± 0.023 | 1.34 ± 0.2 | 1.08 ± 0.2 | 1.01 (active)
6 | Cc1ccc2c(c1)C(=O)CC(O)(C(F)F)O2 (centres undefined) | 0.922 ± 0.073 | 1 ± 0.067 | 0.954 ± 0.062 | 0.764 ± 0.12 | 0.984 ± 0.089 | 0.959 ± 0.14 | 1 (active)
7 | N#Cc1c(-n2ncnc2-c2cccc([N+](=O)[O-])c2)sc2c1CCCC2 | 0.954 ± 0.063 | 1.05 ± 0.085 | 0.932 ± 0.073 | 0.932 ± 0.033 | 1.46 ± 0.12 | 1.2 ± 0.15 | 1 (active)
8 | CCCc1nc2c(C)cc(-c3nc4ccccc4n3C)cc2n1Cc1ccc(-c2ccccc2C(=O)O)cc1 | 1.29 ± 0.18 | 1.16 ± 0.29 | 0.99 ± 0.073 | 0.997 ± 0.032 | 1.49 ± 0.28 | 1.06 ± 0.11 | 0.993 (active)
9 | CC(C)(C)c1cc(C=NO)c(C(C)(C)C)s1 | 0.48 ± 0.028 | 1.03 ± 0.063 | 0.985 ± 0.061 | 0.6 ± 0.02 | 1.13 ± 0.074 | 0.746 ± 0.22 | 0.0422 (inactive)
10 | O=C(NCCc1csc(-c2ccc(F)cc2)n1)c1ccc(Br)cc1 | 0.825 ± 0.064 | 1.18 ± 0.089 | 1.19 ± 0.043 | 0.693 ± 0.027 | 1.07 ± 0.11 | 1.19 ± 0.15 | 0.999 (active)
11 | Fc1ccc(Nc2nc(NN=Cc3ccccc3Cl)nc(N3CCCCC3)n2)cc1 | 1.02 ± 0.17 | 1.26 ± 0.13 | 1.4 ± 0.31 | 0.992 ± 0.071 | 1.1 ± 0.19 | 1.48 ± 0.24 | 0.961 (active)
12 | Cc1ccc2sc(NC(=O)c3cccc(N4C(=O)CCC4=O)c3)nc2c1C | 0.946 ± 0.097 | 0.877 ± 0.074 | 1.11 ± 0.12 | 0.939 ± 0.03 | 1.39 ± 0.19 | 1.57 ± 0.21 | 1.02 (active)
13 | O=C(O)c1ccccc1N(Cc1ccccc1)S(=O)(=O)c1ccccc1 | 1.14 ± 0.13 | 1 ± 0.15 | 1.08 ± 0.061 | 0.965 ± 0.1 | 1.06 ± 0.072 | 0.938 ± 0.14 | 0.984 (active)
14 | O=C(O)CCC(=O)O.O=C(O[C@H]1CN2CCC1CC2)N1CCc2ccccc2[C@@H]1c1ccccc1 | 0.544 ± 0.087 | 0.886 ± 0.046 | 1.07 ± 0.029 | 0.921 ± 0.1 | 1.05 ± 0.097 | 0.977 ± 0.11 | 0.992 (active)
15 | COc1ccccc1OCCOCCOc1cccc(Br)c1 | 0.883 ± 0.14 | 1.05 ± 0.12 | 0.945 ± 0.087 | 1.05 ± 0.044 | 1.27 ± 0.29 | 1.36 ± 0.24 | 0.802 (active)
16 | CN1CCN(C(=O)CN2C(=O)c3cccc4cccc(c34)C2=O)CC1 | 0.881 ± 0.082 | 0.981 ± 0.061 | 0.88 ± 0.091 | 0.971 ± 0.026 | 1.21 ± 0.19 | 0.967 ± 0.26 | 1.01 (active)
17 | Cn1nccc1C(=O)N1CCC(O)(C(F)(F)F)CC1 | 1.22 ± 0.29 | 0.996 ± 0.082 | 1.01 ± 0.078 | 0.92 ± 0.033 | 1.14 ± 0.13 | 1.3 ± 0.19 | 0.997 (active)
18 | COc1ccc(C=Nn2cc(-c3ccc(Cl)cc3)nc2N=Cc2cc(Br)cc(Br)c2O)cc1 | 0.863 ± 0.068 | 0.919 ± 0.067 | 0.874 ± 0.094 | 0.883 ± 0.037 | 1.08 ± 0.14 | 1.07 ± 0.23 | 1.02 (active)
19 | Nc1ncnc2c1ncn2[C@@H]1O[C@H](CO)[C@@H](O)[C@@H]1O | 1.15 ± 0.095 | 0.941 ± 0.047 | 1.02 ± 0.053 | 0.953 ± 0.067 | 0.983 ± 0.077 | 1.02 ± 0.12 | 0.991 (active)
20 | O=C(CCCC(=O)Nc1ccc(Cl)c(Cl)c1)Nc1ccc(Cl)c(Cl)c1 | 0.964 ± 0.076 | 1.02 ± 0.062 | 0.914 ± 0.068 | 0.963 ± 0.029 | 1.41 ± 0.13 | 1.13 ± 0.14 | 1.01 (active)
21 | COc1ccc(N(CC(=O)NCCSCc2ccccc2)S(C)(=O)=O)cc1Cl | 0.873 ± 0.15 | 1.06 ± 0.071 | 0.893 ± 0.068 | 0.864 ± 0.12 | 1.08 ± 0.1 | 0.85 ± 0.18 | 1.01 (active)
22 | Cc1ccc([N+](=O)[O-])cc1S(=O)(=O)N(C)C | 1.05 ± 0.17 | 0.949 ± 0.077 | 1 ± 0.1 | 1.06 ± 0.037 | 1.09 ± 0.26 | 1.2 ± 0.12 | 1 (active)
23 | Cc1ccc(Cn2c(N)nc3ccccc32)cc1 | 0.363 ± 0.067 | 1.21 ± 0.12 | 1.09 ± 0.098 | 1.07 ± 0.07 | 1.09 ± 0.23 | 1.37 ± 0.14 | 0.702 (active)
24 | Oc1nc[nH]n1 | 1.05 ± 0.087 | 0.927 ± 0.067 | 1.02 ± 0.022 | 1 ± 0.06 | 0.923 ± 0.04 | 0.838 ± 0.074 | 1 (active)
25 | Nc1ncnc2c1ncn2C1CC(O)C(CO)O1 (centres undefined) | 0.992 ± 0.08 | 0.875 ± 0.065 | 1.12 ± 0.11 | 1.12 ± 0.039 | 1.29 ± 0.18 | 1.35 ± 0.26 | 1.05 (active)
26 | CC1CC(=O)C2=C(C1)OC(N)=C(C#N)C2c1ccc(F)cc1 (centres undefined) | 0.894 ± 0.09 | 1.01 ± 0.1 | 0.935 ± 0.066 | 0.874 ± 0.053 | 1.08 ± 0.077 | 1.13 ± 0.2 | 0.982 (active)
27 | O=Cc1cn(CCOc2ccc(Br)cc2)c2ccccc12 | 1.25 ± 0.13 | 1.06 ± 0.054 | 1.59 ± 0.22 | 0.684 ± 0.033 | 0.674 ± 0.043 | 0.67 ± 0.085 | 0.977 (active)
